# PubChem BioAssay (EPA / NIEHS)
# Results filed as inconclusive are left out. Calls of active or inactive are those of the source. The calls were made as follows: active = hit-call score of the fitted dose curve at least 0.9, where 1 is the maximum; inconclusive = response in the unintended direction; inactive = score below 0.9.
# Assays:
# [1] = molecular target: human MAP Kinase-Activated Protein Kinase 2 (MAPKAPK2), MAPKAPK2 (gene 9261) (UniProt P49137); experiment: NVS_ENZ_hMAPKAPK2: NovaScreen (NVS) Enzymatic Assay for human MAP Kinase-Activated Protein Kinase 2 (MAPKAPK2) (AID 2283178)
# human MAP Kinase-Activated Protein Kinase 2 (MAPKAPK2), MAPKAPK2 (gene 9261), sequence (P49137 whole entry, looked up): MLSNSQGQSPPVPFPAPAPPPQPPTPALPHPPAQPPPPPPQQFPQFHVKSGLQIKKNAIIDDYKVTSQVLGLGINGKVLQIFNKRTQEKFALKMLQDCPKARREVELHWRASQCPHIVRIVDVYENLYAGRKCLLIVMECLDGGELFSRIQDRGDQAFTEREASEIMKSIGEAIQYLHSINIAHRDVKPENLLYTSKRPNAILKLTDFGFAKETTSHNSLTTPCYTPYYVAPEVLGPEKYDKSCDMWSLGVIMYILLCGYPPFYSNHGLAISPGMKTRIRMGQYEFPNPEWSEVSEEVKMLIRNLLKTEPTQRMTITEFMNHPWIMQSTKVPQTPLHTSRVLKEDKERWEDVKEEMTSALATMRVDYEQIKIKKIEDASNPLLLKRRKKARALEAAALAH
# Description: NVS_ENZ_hMAPKAPK2 is a biochemical, single-readout assay that uses extracted gene-proteins in a cell-free assay. Measurements were taken 1 hour after chemical dosing in a 384-well plate.NVS_ENZ_hMAPKAPK2 is one of one assay component(s) measured or calculated from the NVS_ENZ_hMAPKAPK2 assay. It is designed to make measurements of enzyme activity, a form of enzyme reporter, as detected with fluorescence intensity signals by Fluorescence and electrophoretic mobility shift technology.Data from the assay component NVS_ENZ_hMAPKAPK2 was analyzed into 1 assay endpoint. This assay endpoint, NVS_ENZ_hMAPKAPK2, was analyzed in the positive analysis fitting direction relative to DMSO as the negative control and baseline of activity. Using a type of enzyme reporter, loss-of-signal activity can be used to understand changes in the enzymatic activity as they relate to the gene MAPKAPK2. Furthermore, this assay endpoint can be referred to as a primary readout, because this assay has produced multiple assay endpoints where this one serves a enzymatic activity function. To generalize the intended target to other relatable targets, this assay endpoint is annotated to the kinase intended target family, where the subfamily is serine/threonine kinase. […]
# [2] = molecular target: human Phosphoinositide 3-kinase alpha (PI3Ka), PIK3CA (gene 5290) (UniProt P42336); experiment: NVS_ENZ_hPI3Ka: NovaScreen (NVS) Enzymatic Assay for human Phosphoinositide 3-kinase alpha (PI3Ka) (AID 2283196)
# human Phosphoinositide 3-kinase alpha (PI3Ka), PIK3CA (gene 5290), sequence (P42336 whole entry, looked up): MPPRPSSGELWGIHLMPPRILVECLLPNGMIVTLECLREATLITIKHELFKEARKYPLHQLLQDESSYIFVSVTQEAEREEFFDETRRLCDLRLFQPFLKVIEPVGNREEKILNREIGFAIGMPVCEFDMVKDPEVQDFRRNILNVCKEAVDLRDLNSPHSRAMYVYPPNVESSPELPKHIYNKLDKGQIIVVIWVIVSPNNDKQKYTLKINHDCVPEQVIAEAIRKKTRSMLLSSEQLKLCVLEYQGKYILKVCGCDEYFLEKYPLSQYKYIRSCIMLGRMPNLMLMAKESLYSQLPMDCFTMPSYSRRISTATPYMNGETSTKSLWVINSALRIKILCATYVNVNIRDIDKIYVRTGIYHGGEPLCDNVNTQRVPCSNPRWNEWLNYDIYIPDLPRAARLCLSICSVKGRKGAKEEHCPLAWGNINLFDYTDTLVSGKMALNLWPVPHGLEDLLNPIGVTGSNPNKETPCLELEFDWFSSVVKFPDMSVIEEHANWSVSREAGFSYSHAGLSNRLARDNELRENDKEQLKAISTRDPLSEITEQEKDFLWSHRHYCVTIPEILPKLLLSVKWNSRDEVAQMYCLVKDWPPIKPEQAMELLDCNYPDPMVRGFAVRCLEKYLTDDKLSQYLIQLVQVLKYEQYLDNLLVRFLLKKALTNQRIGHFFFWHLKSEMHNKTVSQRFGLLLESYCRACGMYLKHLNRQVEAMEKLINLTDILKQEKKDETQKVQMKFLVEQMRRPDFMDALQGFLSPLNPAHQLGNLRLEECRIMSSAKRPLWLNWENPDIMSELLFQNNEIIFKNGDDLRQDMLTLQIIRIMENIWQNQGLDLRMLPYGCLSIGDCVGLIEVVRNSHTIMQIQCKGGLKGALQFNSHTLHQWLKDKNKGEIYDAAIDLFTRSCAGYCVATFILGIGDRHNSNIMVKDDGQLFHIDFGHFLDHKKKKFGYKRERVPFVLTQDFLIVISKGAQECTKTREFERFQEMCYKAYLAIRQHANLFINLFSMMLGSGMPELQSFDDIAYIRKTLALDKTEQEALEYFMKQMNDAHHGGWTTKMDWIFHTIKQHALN
# Outline: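 Chemicals were first screened at 25 uM in duplicate, then hits were run as concentration series up to 50 uM. Enzyme activity was measured by fluorescence after mobility-shift separation, with loss of signal relative to DMSO taken as activity.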
# [3] = molecular target: human Mitogen- and Stress-activated Protein Kinase-1 (Msk1), RPS6KA5 (gene 9252) (UniProt O75582); experiment: NVS_ENZ_hMsk1: NovaScreen (NVS) Enzymatic Assay for human Mitogen- and Stress-activated Protein Kinase-1 (Msk1) (AID 2283187)
# Outline: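 Chemicals first run in duplicate at 25 uM, with actives followed up in singleton concentration series to 50 uM maximum. Enzyme activity came from substrate/product mobility-shift separation with fluorescence detection after 1 h incubation of the recombinant protein.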
# [4] = molecular target: Tyrosine-protein phosphatase non-receptor type 11 (Homo sapiens) (UniProt Q06124); experiment: NVS_ENZ_hPTPN11: NovaScreen (NVS) Enzymatic Assay for human Protein Tyrosine Phosphatase Non-receptor Type 11 (PTPN11) (AID 2283202)
# Tyrosine-protein phosphatase non-receptor type 11 (Homo sapiens), sequence (Q06124 whole entry, looked up): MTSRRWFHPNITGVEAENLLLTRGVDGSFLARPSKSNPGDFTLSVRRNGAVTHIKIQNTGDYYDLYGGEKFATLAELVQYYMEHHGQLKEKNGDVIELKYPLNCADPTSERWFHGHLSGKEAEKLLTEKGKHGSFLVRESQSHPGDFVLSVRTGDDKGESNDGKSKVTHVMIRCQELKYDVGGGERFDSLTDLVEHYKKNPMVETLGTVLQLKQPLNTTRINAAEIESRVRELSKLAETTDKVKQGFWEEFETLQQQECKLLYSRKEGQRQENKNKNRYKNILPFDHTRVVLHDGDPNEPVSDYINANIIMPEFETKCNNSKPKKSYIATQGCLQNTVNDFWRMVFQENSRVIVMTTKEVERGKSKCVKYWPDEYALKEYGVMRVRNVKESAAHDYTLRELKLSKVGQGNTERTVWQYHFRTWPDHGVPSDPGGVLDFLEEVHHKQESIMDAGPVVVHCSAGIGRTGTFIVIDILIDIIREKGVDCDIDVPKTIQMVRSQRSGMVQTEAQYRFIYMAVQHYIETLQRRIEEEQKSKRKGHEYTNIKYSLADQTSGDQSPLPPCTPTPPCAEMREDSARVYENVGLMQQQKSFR
# Outline: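 Compounds first tested in duplicate at 25 uM; those reaching ~30% inhibition rerun in singleton concentration-response, top 50 uM. Phosphatase activity measured after 0.5 h by fluorescence with mobility-shift separation, relative to DMSO.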
# [5] = molecular target: human Matrix Metalloproteinase-2 (MMP2), MMP2 (gene 4313) (UniProt P08253); experiment: NVS_ENZ_hMMP2: NovaScreen (NVS) Enzymatic Assay for human Matrix Metalloproteinase-2 (MMP2) (AID 2283184)
# human Matrix Metalloproteinase-2 (MMP2), MMP2 (gene 4313), sequence (P08253 whole entry, looked up): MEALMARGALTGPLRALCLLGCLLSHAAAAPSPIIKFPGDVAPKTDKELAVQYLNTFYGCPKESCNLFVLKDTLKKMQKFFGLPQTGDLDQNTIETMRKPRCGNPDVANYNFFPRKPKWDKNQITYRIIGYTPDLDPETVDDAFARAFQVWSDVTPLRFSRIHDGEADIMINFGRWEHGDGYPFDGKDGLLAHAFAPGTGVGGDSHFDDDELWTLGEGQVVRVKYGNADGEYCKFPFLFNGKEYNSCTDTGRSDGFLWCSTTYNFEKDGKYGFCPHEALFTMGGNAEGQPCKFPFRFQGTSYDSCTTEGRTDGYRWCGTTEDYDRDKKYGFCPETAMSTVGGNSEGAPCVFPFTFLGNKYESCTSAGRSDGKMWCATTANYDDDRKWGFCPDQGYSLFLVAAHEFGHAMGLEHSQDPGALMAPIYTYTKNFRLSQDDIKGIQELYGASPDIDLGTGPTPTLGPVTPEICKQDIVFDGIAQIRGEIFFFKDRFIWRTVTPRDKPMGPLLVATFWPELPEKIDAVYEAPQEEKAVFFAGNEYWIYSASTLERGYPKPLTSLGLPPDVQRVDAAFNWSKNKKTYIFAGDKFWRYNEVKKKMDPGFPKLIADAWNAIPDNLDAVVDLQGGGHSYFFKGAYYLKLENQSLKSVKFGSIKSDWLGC
# Outline: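 Compounds first screened in duplicate at a single 25 uM, with actives followed up in concentration series. Recombinant human MMP2 cleaves a fluorogenic substrate; fluorescence taken at 1 h, inhibition fitted relative to DMSO.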
# [6] = molecular target: human Matrix Metalloproteinase-3 (MMP3), MMP3 (gene 4314) (UniProt P08254); experiment: NVS_ENZ_hMMP3: NovaScreen (NVS) Enzymatic Assay for human Matrix Metalloproteinase-3 (MMP3) (AID 2283185)
# human Matrix Metalloproteinase-3 (MMP3), MMP3 (gene 4314), sequence (P08254 whole entry, looked up): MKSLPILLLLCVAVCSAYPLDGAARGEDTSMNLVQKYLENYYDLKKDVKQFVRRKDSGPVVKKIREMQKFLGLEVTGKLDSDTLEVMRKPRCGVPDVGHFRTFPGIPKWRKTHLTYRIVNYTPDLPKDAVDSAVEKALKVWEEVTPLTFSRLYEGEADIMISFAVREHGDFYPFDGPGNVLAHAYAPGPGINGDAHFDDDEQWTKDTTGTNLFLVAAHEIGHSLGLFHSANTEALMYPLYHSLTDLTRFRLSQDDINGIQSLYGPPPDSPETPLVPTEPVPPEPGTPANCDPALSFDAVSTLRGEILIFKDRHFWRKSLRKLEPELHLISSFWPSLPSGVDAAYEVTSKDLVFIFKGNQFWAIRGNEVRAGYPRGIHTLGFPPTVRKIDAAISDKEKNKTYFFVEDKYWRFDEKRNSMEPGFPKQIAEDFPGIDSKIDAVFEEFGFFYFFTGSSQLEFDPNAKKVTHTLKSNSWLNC
# Outline: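 Fluorescent substrate turnover by recombinant MMP3 read after 1 h, signal loss scored against DMSO. Compounds first run in duplicate at 25 uM single dose, then actives confirmed by concentration series.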
# [7] = molecular target: human Matrix Metalloproteinase-9 (MMP9), MMP9 (gene 4318) (UniProt P14780); experiment: NVS_ENZ_hMMP9: NovaScreen (NVS) Enzymatic Assay for human Matrix Metalloproteinase-9 (MMP9) (AID 2283190);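 also: cell-free recombinant MMP9 protease activity read by fluorescent substrate signal; active means inhibition seen as loss of fluorescence signal versus DMSO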
# human Matrix Metalloproteinase-9 (MMP9), MMP9 (gene 4318), sequence (P14780 whole entry, looked up): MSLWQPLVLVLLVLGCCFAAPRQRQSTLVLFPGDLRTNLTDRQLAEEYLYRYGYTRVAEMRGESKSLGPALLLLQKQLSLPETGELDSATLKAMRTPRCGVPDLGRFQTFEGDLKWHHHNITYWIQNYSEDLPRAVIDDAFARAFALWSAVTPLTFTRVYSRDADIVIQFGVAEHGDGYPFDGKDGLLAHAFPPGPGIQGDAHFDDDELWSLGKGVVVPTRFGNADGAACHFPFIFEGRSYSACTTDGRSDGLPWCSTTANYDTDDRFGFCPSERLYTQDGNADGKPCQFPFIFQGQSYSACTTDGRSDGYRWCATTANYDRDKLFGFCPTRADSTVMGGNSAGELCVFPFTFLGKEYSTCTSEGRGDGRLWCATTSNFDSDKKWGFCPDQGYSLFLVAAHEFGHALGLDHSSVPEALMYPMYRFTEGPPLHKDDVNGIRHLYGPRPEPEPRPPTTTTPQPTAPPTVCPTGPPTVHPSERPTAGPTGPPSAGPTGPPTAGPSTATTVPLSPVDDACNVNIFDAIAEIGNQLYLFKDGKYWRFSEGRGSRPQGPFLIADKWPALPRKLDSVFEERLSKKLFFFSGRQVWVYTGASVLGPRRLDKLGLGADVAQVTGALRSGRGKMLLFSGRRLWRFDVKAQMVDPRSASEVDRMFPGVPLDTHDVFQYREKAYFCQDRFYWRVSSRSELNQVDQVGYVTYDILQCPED
# Outline: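 Inhibition was scored as loss of fluorescence signal against DMSO controls. The recombinant protease was exposed to chemicals for 1 hour before reading; initial testing used 25 uM in duplicate.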
# [8] = molecular target: Serine/threonine-protein phosphatase PP1-alpha catalytic subunit (Homo sapiens) (UniProt P62136); experiment: NVS_ENZ_hPPP1CA: NovaScreen (NVS) Enzymatic Assay for human Protein Phosphatase 1 Aatalytic subunit Alpha (PPP1CA) (AID 2283200)
# Serine/threonine-protein phosphatase PP1-alpha catalytic subunit (Homo sapiens), sequence (P62136 whole entry, looked up): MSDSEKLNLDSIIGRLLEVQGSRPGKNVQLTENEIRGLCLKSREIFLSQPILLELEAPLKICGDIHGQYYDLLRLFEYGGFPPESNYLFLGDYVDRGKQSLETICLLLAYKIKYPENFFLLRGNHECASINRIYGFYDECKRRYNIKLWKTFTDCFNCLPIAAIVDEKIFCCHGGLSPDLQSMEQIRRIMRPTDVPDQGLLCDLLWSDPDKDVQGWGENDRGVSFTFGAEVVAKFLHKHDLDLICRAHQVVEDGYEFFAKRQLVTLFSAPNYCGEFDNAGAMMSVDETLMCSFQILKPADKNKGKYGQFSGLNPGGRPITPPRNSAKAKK
# Outline: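 Chemicals were first screened in duplicate at 25 uM, and those passing threshold (e.g. 30% inhibition) were run as concentration series to 50 uM. Cell-free recombinant protein, 1.33 h read, fluorescent substrate/product mobility-shift detection, normalised to DMSO.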
# [9] = molecular target: Tyrosine-protein phosphatase non-receptor type 13 (Homo sapiens) (UniProt Q12923); experiment: NVS_ENZ_hPTPN13: NovaScreen (NVS) Enzymatic Assay for human Protein Tyrosine Phosphatase Non-receptor Type 13 (PTPN13) (AID 2283205)
# Outline: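 Screened first at a single 25 uM in duplicate; compounds passing the threshold (e.g. 30% inhibition) were rerun in concentration series, top 50 uM. Recombinant enzyme, fluorescent substrate, mobility-shift separation, 0.5 h read. Data fitted as inhibition relative to DMSO.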
# [10] = molecular target: Tyrosine-protein phosphatase non-receptor type 12 (Homo sapiens) (UniProt Q05209); experiment: NVS_ENZ_hPTPN12: NovaScreen (NVS) Enzymatic Assay for human Protein Tyrosine Phosphatase Non-receptor Type 12 (PTPN12) (AID 2283204)
# Tyrosine-protein phosphatase non-receptor type 12 (Homo sapiens), sequence (Q05209 whole entry, looked up): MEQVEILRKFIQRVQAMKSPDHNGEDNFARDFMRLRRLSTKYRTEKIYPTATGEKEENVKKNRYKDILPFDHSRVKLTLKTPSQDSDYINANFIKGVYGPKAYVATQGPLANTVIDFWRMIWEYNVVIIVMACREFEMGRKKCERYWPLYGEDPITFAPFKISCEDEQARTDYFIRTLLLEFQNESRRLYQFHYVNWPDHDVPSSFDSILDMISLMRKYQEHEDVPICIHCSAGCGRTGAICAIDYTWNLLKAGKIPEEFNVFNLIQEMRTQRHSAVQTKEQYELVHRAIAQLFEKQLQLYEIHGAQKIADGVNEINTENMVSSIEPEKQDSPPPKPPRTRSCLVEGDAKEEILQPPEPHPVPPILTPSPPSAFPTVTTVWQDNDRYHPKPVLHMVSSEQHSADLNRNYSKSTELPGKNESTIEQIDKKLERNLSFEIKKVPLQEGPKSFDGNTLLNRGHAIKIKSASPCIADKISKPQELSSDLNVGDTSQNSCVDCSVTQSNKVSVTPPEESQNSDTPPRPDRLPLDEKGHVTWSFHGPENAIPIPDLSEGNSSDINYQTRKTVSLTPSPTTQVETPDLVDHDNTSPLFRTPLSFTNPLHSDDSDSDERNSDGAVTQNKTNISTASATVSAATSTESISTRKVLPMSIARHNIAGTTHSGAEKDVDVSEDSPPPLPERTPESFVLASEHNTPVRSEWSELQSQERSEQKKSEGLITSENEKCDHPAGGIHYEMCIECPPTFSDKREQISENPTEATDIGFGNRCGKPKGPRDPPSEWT
# Outline: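 Single-concentration duplicates (25 uM) preceded singleton concentration-response up to 50 uM for chemicals passing threshold. Cell-free recombinant PTPN12 activity was read 1.33 h after dosing via fluorescence after mobility-shift separation; loss of signal versus DMSO.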
compound,measurement,setting,value
O=C1c2c(O)cccc2Cc2cccc(O)c21,outcome,[1],inactive
same,outcome,[2],inactive
CN(C)C(=O)NC1(c2ccccc2)CCN(CCC[C@]2(c3ccc(Cl)c(Cl)c3)CCCN(C(=O)c3ccccc3)C2)CC1,outcome,[3],inactive
CCN(CC)CCOc1ccc(C(=C(Cl)c2ccccc2)c2ccccc2)cc1,outcome,[4],inactive
CSc1ccc(Oc2ccc(S(N)(=O)=O)cc2CN(C)C)cc1C,AC50,[5],9.97 µM (active)
CCCCCCCCCCCCCCOS(=O)(=O)O,AC50,[6],26 µM (active)
O=Cc1ccccc1C=O,AC50,[6],6.96 µM (active)
C/C=C/C=C/C(=O)O,AC50,[7],1.24 µM (active)
OCC(O)CO,outcome,[7],inactive
CN(C)C(=O)NC1(c2ccccc2)CCN(CC[C@@]2(c3ccc(F)c(F)c3)CN(C(=O)c3ccccc3)CCO2)CC1,outcome,[2],inactive
same,outcome,[8],inactive
same,outcome,[4],inactive
COc1ccc(OC(F)(F)F)cc1CN[C@H]1CCCN[C@H]1c1ccccc1,outcome,[2],inactive
same,outcome,[9],inactive
CC(C)NCC(O)c1ccc(O)c(O)c1 (configuration not stated),outcome,[4],inactive
O=C(NS(=O)(=O)/C=C/c1cccs1)c1ccc(F)cc1Br,outcome,[10],inactive
CCCCOC(=O)CCCCC(=O)OCCCC,outcome,[9],inactive
